# Bioassay records deposited in PubChem by National Center for Advancing Translational Sciences (NCATS).
# Shown are actives, neighbours in structure and some others; about 11% of the full set was active somewhere.
# IL1B secr inh: blocks inflammasome-driven IL-1 beta release | THP-1 LPS/ATP IL-1B secretion, AlphaLISA, 16 h; hits give low values | activity change, % at 57.5 µM | actives 4.7% (n = 360,000); in the data active = activity change below about -50%; inconclusive = mostly about -30% to -49%; also: % is scaled to controls: 0 for no effect and ±100 for the full control effect
#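 THP-1 cells pretreated 1 hr with compounds (up to 57.5 uM final), then stimulated with LPS (250 ng/mL final) plus ATP (1.25 mM final); secreted IL-1B measured by AlphaLISA after 16 hr, decreased signal indicating inhibition.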
# SW480 rerep: inducers of DNA re-replication in SW480 colon cancer cells; Potency, µM (highest dose often 46.1 µM), for inactives: at the top dose re-replication activation, actives largely listed as activators; actives 1.8% (n = 340,000); SW480 DNA re-replication, Hoechst DNA content imaging, 48 h; also: potency is read from the fitted curve at half-maximal effect; % of control where 0% means no effect; nearly all actives have a fitted effect of over 55% in size
#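 Image-based read-out: total Hoechst fluorescence of nuclei (405 nm excitation, 500-530 nm emission), with hits raising the fraction of high-intensity nuclei. SW480 colon cells incubated 48 hr with compounds at 37 C.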
# VP16 counter: inhibits Gal4-VP16 luciferase reporter, ROR gamma counter-screen | Drosophila S2 Gal4-VP16 UAS-luciferase, luminescence, 20 h | Potency, µM (series often up to 53.6 µM), without a hit: at the highest dose activity, negative = inhibition, hits mostly inhibitors | actives 3.5% (n = 310,000);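 also: Gal4-VP16 expression switched on by copper sulfate through the metallothionein promoter; potency is read from the fitted curve at half-maximal effect; % is scaled to controls: 0 for no effect and ±100 for the full control effect; nearly all actives have a fitted effect of over 50% in size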
# RORgamma inh: blocks mouse ROR gamma transcriptional activity | Potency, µM (highest dose often 53.6 µM), inactives show top-dose activity change, negative = inhibition, most hits filed as inhibitors | actives 5.4% (n = 310,000) | P51450 | Drosophila S2 Gal4-RORgamma UAS-luciferase reporter, 20 h; also: potency is read from the fitted curve at half-maximal effect; % is scaled to controls: 0 for no effect and ±100 for the full control effect; nearly all actives have a fitted effect of over 60% in size
# Target sequence (P51450 whole entry, looked up, the tested form may be a part): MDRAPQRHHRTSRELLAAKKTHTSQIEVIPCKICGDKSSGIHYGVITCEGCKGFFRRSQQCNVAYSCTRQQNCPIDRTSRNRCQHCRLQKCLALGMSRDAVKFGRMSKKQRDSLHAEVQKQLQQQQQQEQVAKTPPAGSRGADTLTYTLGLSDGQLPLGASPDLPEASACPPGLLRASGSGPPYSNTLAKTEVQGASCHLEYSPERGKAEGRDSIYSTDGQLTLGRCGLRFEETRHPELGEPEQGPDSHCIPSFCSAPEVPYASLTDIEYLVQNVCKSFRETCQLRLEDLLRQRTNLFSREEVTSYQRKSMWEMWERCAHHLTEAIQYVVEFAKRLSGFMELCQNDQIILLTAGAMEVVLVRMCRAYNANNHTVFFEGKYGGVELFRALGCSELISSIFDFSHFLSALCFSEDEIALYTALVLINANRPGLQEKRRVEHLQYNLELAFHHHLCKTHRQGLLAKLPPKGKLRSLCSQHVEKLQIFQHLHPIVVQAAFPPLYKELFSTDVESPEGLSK
#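 Drosophila Schneider cells stably carrying a metallothionein-driven Gal4 DBD–ROR gamma fusion and a UAS-Photinus luciferase reporter were exposed to compound for 1 hr, then induced with copper sulfate (700 uM final) for 20 hr at ambient temperature before luminescence reading.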
# MCF10A rereplic: DNA re-replication induction in MCF 10a cells; MCF 10A DNA re-replication, Hoechst nuclear intensity, 48 h; Potency, µM (top dose mostly 46.1 µM), for inactives: at the top dose activity, positive = re-replication, hits mostly activators; actives 2.9% (n = 350,000); AID 624296; also: potency is read from the fitted curve at half-maximal effect; % of control where 0% means no effect; nearly all actives have a fitted effect of over 50% in size
# Numbers without * were called inactive; ? = inconclusive; nt = no result given; [ ] = another dose, or the depositor's remark. Unless noted, calls follow the shape of the dose curve; as a rule, active = well fitted curve in the direction sought with a large enough effect; inconclusive = small, poorly fitted or top-dose-only effect, or another doubt; inactive = no such curve, though single readings can be large; an effect the other way counts as inactive or inconclusive.
SMILES,IL1B secr inh,SW480 rerep,VP16 counter,RORgamma inh,MCF10A rereplic
CC(C)COc1ccc(CSCCNC(=S)Nc2ccccc2)cc1,-9.1,?,3.16µM*,1.12µM*,?
O/N=C/c1cccc[n+]1CCCCCC[n+]1ccccc1/C=N/O,-5.6,17.5%,2.4%,0.0%,7.6%
COc1ccc(NC(=S)NC2CCCC2)c(OC)c1,-6.5,0.2%,?,6.31µM*,1.5%
O=C(COC(=O)c1cnc(Cl)c(Cl)c1)c1ccc(F)cc1,-24.8,1.1%,nt,nt,-5.8%
O=C(/C=C/c1ccc(F)cc1)Nc1ccc(S(=O)(=O)N2CCOCC2)cc1,-13.5,-4.0%,0.9%,-1.3%,2.4%
OC(c1ccccc1)C(NCc1ccccc1)c1ccccc1 (stereo not given),-22.6,nt,nt,nt,nt
Nc1c(-c2cccs2)cnc2c(-c3ccc(F)cc3)cnn12,-28.6,0.8%,-20.0%,?,14.6%
O=[N+]([O-])c1cc(Cl)cc(/C=N\Nc2ccccn2)c1O,125.9,3.66µM*,1.12µM*,0.562µM*,?
Cc1ccc(S(=O)(=O)N2CCN(C(=O)c3ccc4c(c3)OCO4)CC2)cc1,-12.1,-0.4%,-6.2%,19.6%,?
COc1ccc(CC(N)c2csc(Nc3cccc(OC)n3)n2)cc1 (stereo not given),0.0,nt,nt,nt,nt
COc1ccc(/C=C2\C(=O)N(c3c(Cl)cc(Cl)cc3Cl)N=C2NC(=O)c2cccc([N+](=O)[O-])c2)cc1,-104.8*,0.9%,-7.0%,41.2%[10 µM],?
CCN1C[C@@H]2[C@@H]3C(=O)N(C)C(=O)[C@@H]3[C@](Cc3ccccc3)(C1=O)N2C(=O)c1ccc(F)cc1,23.3,-5.9%,nt,nt,0.3%
Cc1[nH][nH]c(=O)c1C(c1ccc(-c2cccc(Cl)c2)o1)c1c(C)[nH][nH]c1=O,-19.9,0.3%,-16.7%,-19.0%,18.4µM*
COc1ccc(NC(=O)Cc2ccccc2)cn1,16.0,0.7%,4.3%,22.9%,0.9%
CC1(C)Cc2c(sc3c2c(=N)n(Cc2ccco2)c(=O)n3CC(=O)Nc2cccc(Cl)c2)CO1,?,-1.6%,-29.0%,?,6.1%
COc1ccc2oc(=O)c(/C(C)=N/NC(=O)c3ccncc3)cc2c1,-6.5,-1.0%,?,12.6µM*,-3.0%
COC(=O)N1c2ccccc2C23[C@@H]4CN5CCC[C@]6(CCC12C(O)(C6)C4=O)[C@H]53,nt,nt,-5.4%,-30.2%,nt
COCC(=O)N(C)c1nnc(-c2ccc([N+](=O)[O-])cc2)s1,-57.5*,-1.1%,-1.4%,15.3%,?
O=C1Nc2ccccc2-n2nnnc2C1N1CCc2ccccc2C1 (stereo not given),11.1,nt,nt,nt,nt
COc1cc(Nc2cc(C)nc3nc(C)nn23)cc(OC)c1OC,-15.3,-12.3%,12.6µM*,-25.4%,-9.3%
Cc1nc2ccccn2c1C(=O)N/N=C/c1ccccc1Cl,20.0,-7.4%,-4.6%,-34.1%,-1.9%
CC1CN(CCCCOc2cccc(Oc3ccccc3)c2)CC(C)O1 (stereo not given),-66.9*,-1.5%,-2.4%,-18.5%,?
COC(=O)[C@H]1C[C@@H]1[C@H](NS(=O)(=O)c1ccc(-c2ccccc2)cc1)c1ccccc1,nt,nt,0.8%,38.0%,nt
C/C=C/C1=CC(=O)C[C@H](c2ccc(F)cc2)C1,?,-2.5%,nt,nt,25.2%
O=C(NC(=S)N1CCCC1)c1ccc(Cl)cc1Cl,26.1,?,1.41µM*,0.891µM*,12.6%
SMILES,IL1B secr inh,SW480 rerep,VP16 counter,RORgamma inh,MCF10A rereplic
CS(=O)(=O)c1cnc2c(-c3ccc(F)cc3)cnn2c1N,8.7,-8.3%,-24.5%,11.2µM*,1.8%
CNC(=S)N/N=C/c1c(C(=O)OC)cnn1-c1ccc(F)cc1F,1.8,-64.9%,?,8.91µM*,6.8%
COc1ccc(NC(=O)/C(Cl)=C(/Cl)S(=O)Cc2ccccc2)cn1 (stereo not given),-102.5*,?,1.12µM*,1µM*,?
CCC(C)C(NC(=O)c1ccc(Cl)cc1)C(=O)Nc1cccnc1 (stereo not given),-85.1*,?,5.2%,3.7%,1.9%
CC(C)(C)c1ccc(Oc2ccc(NC(=O)c3cccs3)cn2)cc1,-80.1*,-1.4%,?,?,?
O=C(NC(=S)N1CCCCC1CO)c1cccs1 (stereo not given),19.1,9.1%,nt,nt,-1.4%
